High-throughput results (PubChem)
Coupling enz – counter-screen for Giardia aldolase inhibitors: coupling enzyme system; coupling enzyme system counterscreen, AmpLite Red fluorescence; activity change, negative = inhibition, % at 58.2 µM, hits read low; 290,000 compounds, 0.67% hits; AID 2472; in the data active means activity change below about -30%
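Compounds tested against the coupling enzymes alone at 57.5 uM final; readout was AmpLite Red fluorescence (525/598 nm) after 20 min at RT.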
ELG1 repair inh – ELG1-dependent DNA repair inhibition; Potency, µM (doses to about 46.1 µM), hits mostly inhibitors; HEK293T ELG1-luciferase reporter, luminescence, 16 h; DNA damage induced by 5-fluorouridine; 330,000 compounds, 2.3% hits; further: nearly all actives have a fitted effect of over 55% in size
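Reporter activity after DNA damage by 5-fluorouridine is monitored. Compound-treated cells incubate 16 hr at 37 °C, then ONE-Glo is added for 30 min before luminescence reading.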
RORgamma inh – inhibitors of mouse ROR gamma transcriptional activity. P51450. Potency, µM (highest dose often 53.6 µM), actives largely listed as inhibitors. Drosophila S2 Gal4-RORgamma UAS-luciferase reporter, 20 h. 310,000 compounds, 5.4% hits; further: nearly all actives have a fitted effect of over 60% in size
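Schneider cells (Drosophila), stable Gal4 DBD–ROR gamma + UAS-luc; 1 hr cmpd preincubation; Cu2+ induction 700 uM final; 20 hr ambient; luminescence.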
TSHR antag – human thyrotropin receptor antagonism; P16473; TSHR-expressing cells, TSH-stimulated cAMP HTRF, 2 h; stronger effect = lower value; activity change, negative = inhibition, % at 11.5 µM; 330,000 compounds, 0.2% hits;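 active means activity change below a set negative limit, meaning inhibition stronger than a set level, cut at about -70% in these data; inconclusive means activity change between two set negative limits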
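Antagonism was scored as loss of TSH-driven cAMP in TSHR cells, stimulated with 4nM TSH (EC80) for 2 hours at 37 deg C and detected by homogeneous HTRF competition immunoassay.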
Gal4-VP16 FLuc – Gal4-VP16 reporter inhibition counter-screen | 310,000 compounds, 3.5% hits | Potency, µM (doses to about 53.6 µM), actives largely listed as inhibitors | Drosophila S2 Gal4-VP16 UAS-luciferase, luminescence, 20 h | AID 2546;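 further: Gal4-VP16 expression switched on by copper sulfate through the metallothionein promoter; nearly all actives have a fitted effect of over 50% in size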
Each line names hits and unclear results; the compound was inactive in the other large screens. A selection: hits, their analogues and other compounds. The true share with any hit is near 8%. Unless noted, the call rests on the fitted dose curve; in most records, active means well fitted curve in the direction sought with a large enough effect; inconclusive means small, poorly fitted or top-dose-only effect, or another doubt; inactive means no such curve, though single readings can be large; an effect the other way counts as inactive or inconclusive.

CC(C)c1ccc(CN2CCSCC2)cc1	none
CCC(CC)NC(=O)c1cc(S(=O)(=O)N2CCCCC2)ccc1N1CCOCC1	ELG1 repair inh inconclusive (no result: Coupling enz, RORgamma inh, Gal4-VP16 FLuc)
CCCCC(=O)Nc1nnc(C2=COCCO2)o1	RORgamma inh 12.6µM
COc1ccccc1CN1CC(C(=O)N(C)CCc2nc3ccc(F)cc3[nH]2)CCC1=O (stereo unspecified)	none (no result: Coupling enz)
COc1ccccc1CCN1C(=S)NC(C)(C)CC1(C)O (stereo unspecified)	ELG1 repair inh inconclusive, RORgamma inh 2.8µM, Gal4-VP16 FLuc 5.6µM
CC(C)OP(=O)(OC(C)C)C(Nc1ccc([N+](=O)[O-])cc1)c1cccc([N+](=O)[O-])c1 (stereo unspecified)	none
CCOC(=O)CNc1ccc2c(c1)OCO2	Coupling enz -38
CCOc1ccc(NC(=O)COC(=O)CCN2C(=O)C3CC=CCC3C2=O)cc1OCC (stereo unspecified)	none (no result: Coupling enz, RORgamma inh, Gal4-VP16 FLuc)
O=C(N/N=C1\CC(c2ccccc2)Oc2ccccc21)c1ccccn1 (stereo unspecified)	RORgamma inh inconclusive
CCc1ccc(-c2nc(CSCC(=O)NCc3ccco3)c(C)o2)cc1	ELG1 repair inh inconclusive, RORgamma inh 0.4µM, Gal4-VP16 FLuc 2µM
Cc1cc(OCCCC(=O)NCCc2nnc3ccccn23)ccc1Cl	none (no result: Coupling enz, RORgamma inh, TSHR antag, Gal4-VP16 FLuc)
COc1ccc(OCc2n[nH]c(=S)o2)cc1	ELG1 repair inh inconclusive, RORgamma inh inconclusive, Gal4-VP16 FLuc inconclusive
CCOc1cccc2cc(-c3cn4cc(C)ccc4n3)c(=O)oc12	ELG1 repair inh inconclusive, RORgamma inh 0.79µM, Gal4-VP16 FLuc inconclusive
CCS(=O)(=O)c1ccc(OC)c(N=Nc2ccc(O)c3ncccc23)c1	ELG1 repair inh inconclusive, RORgamma inh 1µM, Gal4-VP16 FLuc inconclusive
CC(c1ccccc1)N1CCC(CNC(=S)Nc2cccc(Cl)c2)C1 (stereo unspecified)	RORgamma inh 10µM, Gal4-VP16 FLuc inconclusive
N#Cc1ccccc1-c1csc(N2CCC(C(N)=O)CC2)n1	none (no result: Coupling enz, ELG1 repair inh, RORgamma inh, Gal4-VP16 FLuc)
COc1cc(NC(=S)NC(=O)c2ccc(C(C)(C)C)cc2)ccc1NC(=O)c1cccs1	RORgamma inh 3.2µM, Gal4-VP16 FLuc 3.5µM
c1ccc(Nc2nc(-c3ccncc3)cs2)cc1	ELG1 repair inh inconclusive, RORgamma inh inconclusive
CSc1cccc(CNC(=O)C2CCC(=O)N(CCCN3CCCC3=O)C2)c1 (stereo unspecified)	none (no result: Coupling enz)
CCCCNC(=S)NC1CCCC1	RORgamma inh 10µM, Gal4-VP16 FLuc 18µM
CCOC(=O)N1CCN(C(=O)c2ccc(Cn3c(=S)[nH]c4ccc(Br)cc4c3=O)cc2)CC1	ELG1 repair inh 7.3µM, RORgamma inh inconclusive, Gal4-VP16 FLuc 14µM (no result: Coupling enz)
CCN(CC)S(=O)(=O)c1ccc(-c2ccc(S(=O)(=O)N(CC)CC)cc2)cc1	ELG1 repair inh 6.5µM, Gal4-VP16 FLuc inconclusive
CCOCCCn1c(-c2ccc(Cl)cc2)n[nH]c1=S	RORgamma inh 5µM, Gal4-VP16 FLuc 10µM
OCC(CO)(CO)N=Cc1c(O)ccc2ccccc12	none
COc1cc2c(cc1OC)CN(C(=S)Nc1ccccc1Cl)CC2	ELG1 repair inh inconclusive, RORgamma inh inconclusive
Cc1cc2c(nc1C)CCCN2C[C@H](C)O/N=C\[C@@H](C)[C@H](OCc1ccccc1)C(C)C	none (no result: ELG1 repair inh, TSHR antag)
CC(C)Cc1ccc(C(C)C(=O)OCC(=O)c2c[nH]c3ccccc23)cc1 (stereo unspecified)	ELG1 repair inh inconclusive, RORgamma inh inconclusive, Gal4-VP16 FLuc 18µM
CCc1nnc(N/N=C/c2cc(C)c(C)cc2C)n1N	RORgamma inh 15.8µM, Gal4-VP16 FLuc inconclusive
CCOC(=O)c1cc(CC)sc1/N=C/C1C(=O)CCCC1=O	none
COc1ccc(CCNC(=O)c2cc(-c3ccc(C)c(C)c3O)n[nH]2)cc1OC	ELG1 repair inh inconclusive
COc1cc(OC)c(/C=N/n2c(C3CCCCC3)n[nH]c2=S)c(OC)c1	none
CCCOC(=O)c1ccc(Oc2cn[nH]c2-c2ccc(OCC)cc2O)cc1	ELG1 repair inh inconclusive, RORgamma inh 10µM, Gal4-VP16 FLuc inconclusive
CC[C@H](C)[C@H](NC(=O)[C@@H](NC(=O)[C@@H](NC(=O)[C@H](CCC(=O)O)NC(=O)[C@H](CCC(=O)O)NC(=O)[C@H](CCC(=O)O)NC(=O)[C@H](C)NC(=O)[C@@H](N)CC(C)C)C(C)C)C(C)C)C(=O)N[C@@H](CCCNC(=N)N)C(=O)N[C@@H](CO)C(=O)N[C@@H](C)C(=O)N[C@@H](CC(N)=O)C(=O)N[C@@H](Cc1ccccc1)C(=O)N[C@H](C(=O)N[C@@H](CC(=O)O)C(=O)N[C@@H](CC(N)=O)C(=O)O)[C@@H](C)O	none (no result: ELG1 repair inh, TSHR antag)
Oc1c(CNc2ccccc2)cc(COCc2ccccc2)c2cccnc12	ELG1 repair inh inconclusive (no result: Coupling enz, RORgamma inh, Gal4-VP16 FLuc)
COc1ccc(/C=N/NC(=O)c2ccoc2C)cc1OC	ELG1 repair inh inconclusive
